Rows were chosen to be rich in hits. Some 17% of all compounds tested hit in one or more screens of this group.
ATXN2 expr inh: ATXN2 expression inhibition; 360,000 tested, 0.72% active; Potency, µM (top dose mostly 57 µM), inactives show top-dose activity change, negative = inhibition, most hits filed as inhibitors; HEK-293 ATXN2-luciferase reporter, luminescence, 24 h; further: on the % scale 0 is the no-effect control and ±100 the full control effect; nearly all actives have a fitted effect of over 55% in size
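qHTS (up to 57 uM final) was run with 24 h compound exposure of reporter cells at 37 °C. Each well was multiplexed: SteadyGlo luminescence measured ATXN2-luciferase expression after a fluorogenic Gly-Phe-AFC viability readout (25 uM final).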
HepG2 tox: kills HepG2 cells in TGF-b inhibitor counter-screen; HepG2 CAGA-GFP viability, ATP luminescence, 18 h; Potency, µM (titrated, usually from 46.1 µM), without a hit: at the top dose activity change, negative = cytotoxicity, most hits filed as cytotoxic; 410,000 tested, 0.76% active; AID 588856
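HepG2 CAGA-GFP cells (1000/well, DMEM with 1% FBS) received compound, then TGF-beta at 500 pg/mL final, and were incubated 18 hours at 37 degrees C. Viability was read by CellTiter-Glo luminescence. Media-only wells were set as complete cell-killing and DMSO as no toxicity.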
DT40 TDP1 no CPT: qHTS for Inhibitors of human tyrosyl-DNA phosphodiesterase 1 (TDP1): qHTS in cells in absence of CPT. DT40 Tdp1-/- hTDP1 cells, no CPT, ATP luminescence, 48 h. Potency, µM (top dose mostly 46.2 µM), without a hit: top-dose activity change, negative = growth inhibition, actives largely listed as inhibitors. 420,000 tested, 15% active; further: on the % scale 0 is the no-effect control and ±100 the full control effect; nearly all actives have a fitted effect of over 55% in size
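Growth of hTDP1-complemented DT40 Tdp1-knockout cells is measured by ATP luminescence after at least 48 hr compound exposure at 37 °C, with DMSO substituting for the 20 nM CPT used in the parallel screen.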
S2 tox: reduces viability in counter-screen for ATXN expression inhibitors. S2 cells (HEK-293 line with an ATXN2-luciferase reporter) viability, CellTiter-Fluor protease fluorescence, 24 h. Potency, µM (titrated, usually from 56.7 µM), actives largely listed as cytotoxic. 400,000 tested, 0.49% active; further: nearly all actives have a fitted effect of over 40% in size
DT40 TDP1 CPT: DT40-hTDP1 cell growth loss with CPT; chicken DT40 Tdp1-/-;hTDP1 cells + 20 nM CPT, ATP luminescence, 48 h; Potency, µM (titrated, usually from 46.2 µM), for inactives: at the highest dose activity change, negative = growth inhibition, usual class: inhibitors; 420,000 tested, 12% active; AID 686979; further: on the % scale 0 is the no-effect control and ±100 the full control effect; nearly all actives have a fitted effect of over 55% in size
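Chicken DT40 Tdp1-/- cells complemented with human TDP1, 400 cells/well, exposed to compounds plus 20 nM camptothecin for at least 48 h at 37 C; viability read as ATP content by CellTiter-Glo luminescence.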
TGFb inhibitor: blocks TGF-b signaling | HepG2 CAGA-GFP TGF-b/SMAD3 reporter, GFP fluorescence, 18 h; TGF-beta stimulated, 500 pg/mL final | Potency, µM (doses to about 46.1 µM), without a hit: at the highest dose activity, negative = inhibition, most hits filed as inhibitors | 410,000 tested, 1.2% active; further: on the % scale 0 is the no-effect control and ±100 the full control effect; nearly all actives have a fitted effect of over 65% in size
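Per well, imaged GFP fluorescence of HEPG2 CAGA-GFP cells gives the signal; cells get compound, then TGF-beta (500 pg/mL final), 18 h at 37 degrees C; %Activity versus -TGF-beta and +DMSO controls.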
An asterisk follows results filed as active; i = inactive; ? = inconclusive; nt = not tested or not shown; [ ] = remark or other dose. The call rests on the fitted dose curve; in most records, active means well fitted curve in the direction sought with a large enough effect; inconclusive means small, poorly fitted or top-dose-only effect, or another doubt; inactive means no such curve, though single readings can be large; an effect the other way counts as inactive or inconclusive. Potency means the concentration at half of the fitted maximal effect.

SMILES | ATXN2 expr inh | HepG2 tox | DT40 TDP1 no CPT | S2 tox | DT40 TDP1 CPT | TGFb inhibitor
COCc1cc(CN2CCCC(C(=O)Nc3ccc(-c4ccco4)cc3)C2)ccc1OC (stereo not given) | -26% | -40% | ? | i | ? | ?
CNc1nc(NCc2cccc(OC)c2)c2sccc2n1 | -19% | -24% | 10µM* | ? | 7.3µM* | -13%
CC(=O)Nc1ccc(S(=O)(=O)Nc2cccc3cccnc23)cc1 | -18% | -28% | -20% | nt | -4% | 0%
COc1ccc(NC(=O)CCc2c(C)nc3c(c2C)c(=O)n(C)c(=O)n3C)cc1OC | -1% | -2% | ? | i | 11% | -5%
CN1OC[C@@H]2CN(Cc3ccccc3)[C@H](c3cccc(N4CCOCC4)c3)C[C@@H]21 | -10% | -16% | 6% | i | -8% | 0%
c1ccc(C[n+]2c(-c3ccccc3)csc2Nc2ccccc2)cc1 | 21% | 0% | ? | i | 10µM* | ?
Cc1ccc(NC(=O)c2cccc(S(=O)(=O)N3CCCCC3)c2)cc1 | -4% | -25% | ? | i | -17% | ?
Cc1ccc(Nc2ccc(C(=O)N3CCCC3)cn2)c(C)c1 | 17% | -10% | 26µM* | i | ? | -10%
COC1CCCN(C(=O)c2ccc3oc(Cc4ccc(Cl)cc4)nc3c2)C1 (stereo not given) | -10% | 0% | ? | i | -17% | -22%
COCc1c(C(=O)NCC2CCCN(C)C2)cnn1-c1ncc2c(n1)-c1ccccc1CCC2 (stereo not given) | nt | nt | -9% | i | 11%[9.04 µM] | nt
CC(=O)Cc1nsc(NC(=O)c2ccc(-c3cc(C(F)(F)F)ccc3Cl)o2)n1 | -3% | -17% | 13µM* | i | 21µM* | -8%
CCCCCC(=O)NC(Nc1ccc(S(N)(=O)=O)cc1)C(Cl)(Cl)Cl (stereo not given) | -4% | -1% | ? | i | 16µM* | ?
CCOc1ccccc1NS(=O)(=O)c1cn(C)c(=O)n(C)c1=O | 3% | 2% | 22% | i | -5% | 15%
CC(C)(C)c1ccc(C(=O)NC2CCN(Cc3ccccc3)CC2)cc1 | -19% | -23% | 18µM* | i | ? | 1%
Cc1ccccc1-c1cnc(C(O)c2ccc(Cl)cc2C)[nH]1 (stereo not given) | 1% | -23% | ? | i | ? | -42%
CN(C(=S)Nc1ccc(F)cc1)C1(c2ccccc2Cl)CCCCC1=O (stereo not given) | 3% | -11% | ? | i | ? | 14%
CSC1=C(C#N)C(c2ccc(Cl)cc2)C2=C(CC(C)(C)CC2=O)N1 (stereo not given) | -21% | 4% | 0.92µM* | ? | 0.92µM* | 11µM*
Cc1csc(NC(=O)c2ccc(S(=O)(=O)N(C)c3ccccc3)cc2)n1 | 34% | -19% | 13µM* | i | 12µM* | -23%
COc1cccc(N(C(=O)c2csnn2)C(C(=O)NC2CCCC2)c2ccccc2)c1 (stereo not given) | 0% | -3% | -28% | i | -1% | -22%
O=Cc1ccc(OC(=O)c2cc(Cl)nc3ccccc23)cc1 | 12% | 1% | 21µM* | i | ? | -8%
C=CCCC(=O)Nc1nc(C)c(-c2csc(Nc3cccc(OC)c3)n2)s1 | -11% | -5% | 16µM* | i | 16µM* | -28%
Cc1ccc2nc(-c3cccc(SC4CCCCC4)c3)c(NCc3ccccc3)n2c1 | ? | -34% | 18µM* | ? | 26µM* | ?
Cc1ccc(NC2=C(N3CCCCC3)C(=O)c3ccccc3C2=O)cc1 | ? | -45% | 2.3µM* | ? | 2.6µM* | ?
COc1ccc(CCNC(=O)c2ccc3c(c2)NC(=O)CS3)cc1OC | -15% | -24% | -5% | i | -29% | 2%
CC(C)Cc1nc2cc(NS(=O)(=O)N(C)C)cc(C(=O)N3CCSCC3)c2n1C | nt | nt | 2% | ? | -3%[9.04 µM] | nt
SMILES | ATXN2 expr inh | HepG2 tox | DT40 TDP1 no CPT | S2 tox | DT40 TDP1 CPT | TGFb inhibitor
COC(=O)C(Cc1csc2ccc(Cl)cc12)NC(=O)c1ccc(Cl)cc1 (stereo not given) | 17% | 13% | -23% | i | 3% | 1%
O=C(Nc1ccc(Nc2ccccc2)cc1)c1ccc(Cl)c([N+](=O)[O-])c1 | nt | -56% | 10µM* | ? | 13µM* | ?
O=C(O)C1=C(C(=O)O)C2C=CC1C2 | 1% | 15% | -13% | i | -4% | 14%
CCN(c1ccccc1)c1nnc(NC(=O)Nc2cccc(C(F)(F)F)c2)s1 | nt | 2% | -24% | nt | -22% | 28%
CC(C)n1cnc2c(NCCCCCCNC(=O)OC(C)(C)C)nc(NCCO)nc21 | 14µM* | nt | nt | nt | nt | nt
COc1ccccc1C(=O)NNC(=O)C(=O)NC(C)C | 9% | -8% | -23% | i | 6% | 16%
COc1ccc(CCNC(=O)Cn2c(=O)n(-c3cc(OC)c(OC)c(OC)c3)c(=O)c3ccccc32)cc1OC | -5% | 8% | 2% | i | -3% | 0%
Cc1ccc(NC(=O)c2ccc(-c3cccc(Cl)c3C)o2)cc1 | 15% | -38% | ? | i | -23% | ?
CCN(CC)CCN1C(=O)c2cccc3cc(N)cc(c23)C1=O | ? | -13% | 7.3µM* | ? | 12µM* | ?
CN1CCN(c2nc(-c3ccccc3O)nc3ccccc23)CC1 | -25% | 2% | ? | i | ? | 2%
COc1cc(C(=O)NN=Cc2ccc(N(C)C)cc2)cc(OC)c1OC | nt | -3% | 0.92µM* | i | 0.92µM* | -25%
Nc1nc2c(ncn2C2OC(COC(=O)c3ccccc3)C(OC(=O)c3ccccc3)C2OC(=O)c2ccccc2)c(=O)[nH]1 (stereo not given) | nt | nt | 21µM* | nt | ? | nt
CN(Cc1ccccc1)C(=O)c1[nH]cnc1C(=O)N[C@@H](CCCCNC(=O)OC(C)(C)C)C(=O)OC(C)(C)C | -29% | -18% | ? | ? | 16µM* | 8%
CCOC(=O)c1cccc(NC(=O)c2cc3c(-c4cccc(OC)c4)nn(C)c3s2)c1 | -5% | 3% | 16µM* | ? | 16µM* | 9%
